# Assay outcomes as filed in PubChem.
# In the library only some 4.2% were active in any assay of this set; here they are far more common.
# Wnt act: Wnt/beta-catenin pathway activators, primary screen, cell-based, plate reader, single point; Wnt/beta-catenin reporter cell assay, activator; activation, % at 9.35 µM; actives 1.2% (n = 300,000); in the data active = activation above about 30%, passing the limit was not always enough;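 note: 0% = neutral control wells and 100% = positive control wells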
# hcDAF-12 act: H. contortus DAF-12 nuclear receptor activators, primary screen, cell-based, luminescence, HEK293, lit1-tk-luc reporter | activation, % at 6.8 µM | HEK293 hcDAF-12 lit1-tk-luc reporter; 0% DMSO, 100% Δ7-dafachronic acid | AID 652067, 2013 | actives 1.4% (n = 370,000);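 active = activation above the mean of all tested compounds plus 3 SD, cut at about 5.5% in these data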;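 note: 100% = response to 3 µM Δ7-dafachronic acid high control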
# ssDAF12 agonist: S. stercoralis DAF-12 nuclear receptor activators, primary screen, cell-based, luminescence, HEK293, GRIP1 co-expression, lit1-tk-luc; Nuclear hormone receptor DAF-12 (Strongyloides stercoralis); HEK293 ssDAF-12/GRIP1 lit1-tk-luc reporter; % of 3 µM dafachronic acid response; activation, % at 6.8 µM; actives 1% (n = 370,000);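 active = activation above the mean over all tested compounds plus 3 SD, cut at about 0.9% in these data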;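 note: 0% = DMSO-only wells and 100% = 3 µM delta7-dafachronic acid wells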
# DAX1 inh: DAX1 (NR0B1) inhibitors on StAR promoter, primary screen, cell-based, luminescence, SF-1 (NR5A1), full-length DAX-1; HEK293T StAR-luciferase reporter, SF-1/DAX-1 repression relief; inhibition, % at 6.8 µM; actives 1.1% (n = 370,000); AID 652010, 2013;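 active = inhibition above the mean over all tested compounds plus 3 SD, cut at about 3.6% in these data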;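 note: 0% = DAX-1 cells with DMSO and 100% = cells lacking DAX-1 with DMSO; higher inhibition means more luminescence from relief of DAX-1 repression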
# hgDAF12 agonist: H. glycines DAF-12 receptor agonists, primary screen, cell-based, luminescence, HEK293, GAL4 fusion, UAS-luciferase; actives 1.8% (n = 370,000); HEK293 GAL4-hgDAF12 UAS-luciferase reporter, agonist luminescence; normalized to butyrate control; AID 687014, 2013; activation, % at 6.8 µM; Nuclear hormone receptor DAF-12 (Heterodera glycines), GAL4 fusion;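 active = activation above a cutoff set at the mean of all screened compounds plus 3 SD, cut at about 10% in these data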;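 note: 0% = DMSO wells and 100% = sodium butyrate wells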
# esBAF inh: Bmi1 luciferase reporter increase in mESCs, primary screen, esBAF inhibitor project, mouse ES cells, Bmi1 luciferase knock-in, single point. 24 h; 100% = twice the neutral-well signal. reporter increase, % at 12.5 µM. actives 2% (n = 350,000). AID 602393, 2012; in the data active = activation above about 40%;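 note: 0% = median of the plate's neutral control wells and 100% = double that signal; a rise in the Bmi1 reporter signal indicates esBAF inhibition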
# * = called active by the depositor; · = no result shown.
SMILES,Wnt act,hcDAF-12 act,ssDAF12 agonist,DAX1 inh,hgDAF12 agonist,esBAF inh
O/N=C/c1ccc2ccccc2n1,35.9*,2.0,-1.0,1.1,8.9,·
CN(C)C(=O)c1cccc(-c2ccc3c(c2)[C@@H]2[C@@H](CCN2C(=O)c2ccc4c(c2)OCO4)[C@H](CO)N3)c1,·,·,·,·,·,6.2
Cc1cc(Nc2ccc(Br)cc2)nc(-c2ccccc2O)n1,3.5,-0.5,-0.9,-0.8,-1.6,8.9
Cc1ccc(Cl)cc1N(CC(=O)Nc1cccc(N(C)S(C)(=O)=O)c1)S(C)(=O)=O,-0.5,4.0,1.1*,-0.6,2.1,·
CC1CCCN(C(C(=O)Nc2ccc3c(c2)OCO3)c2ccccc2)C1 (stereo unspecified),3.5,6.3*,-0.2,0.8,6.5,-9.9
COc1ccc(-c2nc(SC)n(C(=O)c3ccco3)n2)cc1,·,2.7,-0.8,1.3,5.7,·
COc1ccccc1NC(=O)N[C@H]1C=C[C@@H](CC(=O)NCc2ccc(Cl)c(Cl)c2)O[C@H]1CO,·,·,·,·,·,1.6
CCCCCCCSc1nnc(-c2ccccc2N)c(=O)[nH]1,-1.3,0.2,-0.7,0.6,-1.2,-5.0
CCOc1ccc(CCNC(=O)COC(=O)COc2ccc(Cl)cc2)cc1OCC,-0.3,-1.7,-1.2,3.8*,-2.5,·
COc1ccc(C2=NN(C(=O)c3ccncc3)C(c3ccccc3O)C2)cc1 (stereo unspecified),2.3,-1.2,-1.6,-0.1,1.2,19.6
CC(C)(C)c1ccc(C(=O)NCCCNC(=O)c2cccnc2)cc1,-4.0,-1.9,-0.8,-0.4,2.2,47.1*
O=C(NCc1ccccc1)c1csc(-c2cccnc2)n1,-0.8,-0.5,-1.3,-0.2,0.4,·
Nc1nc(SCc2ccccc2)[nH]c(=O)c1-c1ccccc1,16.4,-0.5,-0.5,3.1,3.2,44.6*
CC1CC(=O)c2cnc(Nc3cccc(C(F)(F)F)c3)nc2C1 (stereo unspecified),·,0.0,-1.1,0.2,0.0,26.8
Cc1ccc(OCC(=O)Nc2ccc(O)c(-c3nc4ccccc4o3)c2)cc1,-8.6,-1.6,-1.6,-0.2,4.0,54.1*
CCC(=O)N(C)C[C@@H]1Oc2cc(C#CCN(C)C)ccc2S(=O)(=O)N([C@@H](C)CO)C[C@@H]1C,·,·,·,·,·,1.9
COc1ccccc1NC(=O)COC(=O)C1CCN(/C=C/C(=O)C(F)(F)F)CC1,-0.1,-0.2,-1.7,-0.1,-2.1,·
CC(C)c1ccc(C(=O)N/N=C/c2cccc(Cl)c2Cl)cc1,19.2,-1.4,-1.0,1.0,-0.5,18.2
C[C@@H]1CCCCO[C@@H](CN(C)S(=O)(=O)c2cccs2)[C@H](C)CN([C@@H](C)CO)C(=O)c2cc(NS(=O)(=O)c3ccc(F)cc3)ccc2O1,·,·,·,·,·,9.6
COc1ccc(Cl)cc1NC(=S)NCc1ccccn1,25.3,2.6,-1.4,0.0,2.3,·
Cc1cc(C)cc(OCC(=O)OCC(=O)NC2CCCCCCC2)c1,-2.7,0.3,-1.0,4.3*,1.7,0.7
CSc1nsc2nc(=O)c(/C=C3\C(C)=Nc4ccccc43)c(N)n12,8.0,4.6,0.9*,0.9,5.9,·
COc1cccc(N=Cc2nc(-c3ccccc3)oc2OC(C)=O)c1,-0.7,1.6,-1.3,-0.5,-0.3,5.7
Nc1nc(CCl)nc(Nc2ccccc2)n1,4.4,2.4,-1.8,-1.3,3.4,·
Cc1cc(C)cc(NC(=O)N2CCc3ccccc3C2)c1,12.3,1.3,-0.2,2.3,4.7,44.7*
SMILES,Wnt act,hcDAF-12 act,ssDAF12 agonist,DAX1 inh,hgDAF12 agonist,esBAF inh
Cc1ccc(O)c(/C=N/NC(=O)c2[nH]ncc2Br)c1,-1.5,6.2*,-0.7,0.2,2.4,32.5
COc1ccc(NC(=O)Nc2ccc3c(c2)C(=O)N([C@@H](C)CO)C[C@H](C)[C@H](CN(C)S(=O)(=O)c2cn(C)cn2)O3)cc1,·,·,·,·,·,0.5
O=C(NCC(c1ccco1)N1CCCCC1)c1cc2c(s1)CCCC2 (stereo unspecified),3.2,-0.9,-0.4,4.2*,1.4,6.1
COc1cccc(/C=C2/SC(=O)N(C)C2=O)c1OCc1ccc(C(=O)O)cc1,-1.2,-1.5,-1.0,-0.1,-0.4,·
O=C(NCCCSc1ccccc1)c1cccnc1,0.6,-0.2,-0.8,-2.0,-0.4,-5.4
O=C(NNC1=C(C(=O)C(F)(F)F)CCC1)c1ccccc1O,·,5.6*,1.0*,1.4,5.8,6.5
CCOC(=O)c1sc(-c2ccc(F)cc2)cc1N,·,0.0,-1.7,2.9,8.7,56.6*
CN(C)c1ccc2c(c1)[C@@H]1C[C@@H](CC(=O)NCc3ccc(Cl)cc3)O[C@H](CO)[C@@H]1O2,·,·,·,·,·,3.0
O=C(Nc1ccc(N2CCCC2)cc1)c1cc2ccccc2o1,2.0,0.9,-0.8,0.4,3.2,43.4*
O=C(NC1CCCCC1)C(c1ccccc1)n1c(=O)c(-c2ccco2)nc2ccccc21 (stereo unspecified),-3.0,-0.6,-1.2,-0.2,0.1,·
O=C(c1cc2cc(Cl)ccc2oc1=O)N1CCOCC1,·,-0.8,-0.8,-0.1,0.4,-13.4
Cc1ccc(NC(=O)/C=C/C(=O)O)c([N+](=O)[O-])c1,·,2.0,-0.8,0.1,-0.2,·
CC(C)(C)NC(=O)C(c1cc2ccccc2o1)n1c(=O)c(-c2ccccc2)nc2ccccc21 (stereo unspecified),-3.1,3.6,1.1*,1.0,3.0,·
COc1ccc(NC(=O)N(C)C[C@H]2Oc3ccc(NC(=O)C4CCCCC4)cc3CC(=O)N([C@@H](C)CO)C[C@H]2C)cc1,·,·,·,·,·,3.2
C[C@@H]1CN([C@H](C)CO)C(=O)c2cccc(NC(=O)Nc3ccc(C(F)(F)F)cc3)c2O[C@@H]1CN(C)C(=O)Nc1ccc(C(F)(F)F)cc1,·,·,·,·,·,-1.5
COc1ccc(N/C=C/C(=O)c2ccccc2)cc1,-1.0,5.4,1.0*,4.4*,12.5*,-52.8
Cc1ccccc1-c1nc2cc(Cl)ccc2o1,37.9*,1.9,0.0,0.1,2.1,·
Cc1ccc(S(=O)(=O)Nc2ccc3c(c2)C(=O)N([C@H](C)CO)C[C@H](C)[C@@H](CN(C)C(=O)C2CCCCC2)OCCCC[C@@H](C)O3)cc1,·,·,·,·,·,-1.0
CCCc1cc2c(=O)c(-c3ccccn3)coc2cc1OC,53.4*,-0.4,-0.9,1.5,3.1,99.6*
CS(=O)(=O)Nc1ccc2c(c1)[C@H]1C[C@H](CC(=O)NCC(F)(F)F)O[C@H](CO)[C@H]1O2,·,·,·,·,·,-2.0
Cc1ccccc1C(=O)Oc1ccc(-c2csnn2)cc1,1.8,1.0,0.4,0.4,1.0,50.6*
COc1ccc(S(=O)(=O)Nc2ccc3c(c2)C(=O)N([C@H](C)CO)C[C@@H](C)[C@H](CN(C)C(=O)Cc2ccccc2)OCCCC[C@H](C)O3)cc1,·,·,·,·,·,-5.7
C[C@@H]1CN([C@@H](C)CO)C(=O)Cc2cc(NC(=O)Cn3cnnn3)ccc2O[C@H]1CN(C)C,·,·,·,·,·,-2.0
CCOc1ccc(CCNC(=O)c2ccc3ccccc3n2)cc1OCC,6.5,5.0,0.3,-0.5,6.3,56.7*
Cn1cc(C=O)c2ccccc21,-0.6,1.8,1.3*,0.1,1.4,·
